From PubChem BioAssay (NCATS)
Results filed as inconclusive are left out. A call without a number means that no potency is given here. A number with no mark means an inactive call. Active and inactive are the calls of the source. The call rests on the fitted dose curve; in most records, active means well fitted inhibition curve with a large enough effect; inconclusive means small, poorly fitted or top-dose-only effect; inactive means flat fitted curve, though single readings scatter.

How the values were obtained:
[1] = qHTS profiling for inhibitors of Plasmodium falciparum proliferation (AID 504749); further: nearly all actives have a fitted effect of over 60% in size; details: P. falciparum in erythrocytes, SYBR Green DNA, 72 h
Method in brief: (§1)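 P. falciparum-infected erythrocytes (0.3% parasitemia, 2.5% hematocrit final) were exposed to compounds for 72 h at 37 C in 5% CO2, then lysed with SYBR Green buffer overnight at room temperature; parasite DNA fluorescence was normalized to artemisinin and DMSO controls.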

3D7 = test: as above; details: P. falciparum in erythrocytes, SYBR Green DNA, 72 h; series mostly up to 28.7 µM
Method in brief: as §1

7G8 = test: as above; details: P. falciparum in erythrocytes, SYBR Green DNA, 72 h; series mostly up to 28.7 µM
Method in brief: as §1

AA1029 = test: as above; details: P. falciparum in erythrocytes, SYBR Green DNA, 72 h; series mostly up to 28.7 µM
Method in brief: as §1

AS120 = test: as above; details: P. falciparum in erythrocytes, SYBR Green DNA, 72 h; series mostly up to 28.7 µM
Method in brief: as §1

ATS189 = test: as above; details: P. falciparum in erythrocytes, SYBR Green DNA, 72 h; series mostly up to 28.7 µM
Method in brief: as §1

ATS95 = test: as above; details: P. falciparum in erythrocytes, SYBR Green DNA, 72 h; series mostly up to 28.7 µM
Method in brief: as §1

C2A = test: as above; details: P. falciparum in erythrocytes, SYBR Green DNA, 72 h; series mostly up to 28.7 µM
Method in brief: as §1

CP185 = test: as above; details: P. falciparum in erythrocytes, SYBR Green DNA, 72 h; series mostly up to 28.7 µM
Method in brief: as §1

CP191 = test: as above; details: P. falciparum in erythrocytes, SYBR Green DNA, 72 h; series mostly up to 28.7 µM
Method in brief: as §1

CP192 = test: as above; details: P. falciparum in erythrocytes, SYBR Green DNA, 72 h; series mostly up to 28.7 µM
Method in brief: as §1

CP194 = test: as above; details: P. falciparum in erythrocytes, SYBR Green DNA, 72 h; series mostly up to 28.7 µM
Method in brief: as §1

[2] = at 28.7 µM (top of the series), parasite line A
[3] = at 28.7 µM (top of the series), parasite line B
[4] = at 12.8 µM (top of the series), parasite line A
[5] = at 12.8 µM (top of the series), parasite line B
Potency means the concentration at half of the fitted maximal effect.

Row | SMILES | activity, negative = inhibition [1, 2] | activity, negative = inhibition [1, 3] | Potency (3D7) | Potency (7G8) | Potency (AA1029) | Potency (AS120) | Potency (ATS189) | Potency (ATS95) | Potency (C2A) | Potency (CP185) | Potency (CP191) | Potency (CP192) | Potency (CP194) | activity, negative = inhibition [1, 4] | activity, negative = inhibition [1, 5] | Potency ([1]; parasite line A) | Potency ([1]; parasite line B)
1 | c1cc2c(c(N3CCNCC3)c1)OCCO2 | 8.64% | 11.7% | inactive | inactive | inactive | inactive | inactive | inactive | inactive | inactive | inactive | inactive | inactive | – | – | – | –
2 | CC[C@]1(O)CC[C@H]2[C@@H]3CCC4=CCCC[C@@H]4[C@H]3CC[C@@]21C | – | – | inactive | 7.94 µM (active) | – | – | – | – | 0.891 µM (active) | – | – | inactive | inactive | – | – | – | –
3 | CCNc1nc(Cl)nc(NCC)n1 | 3.24% | – | inactive | inactive | inactive | inactive | inactive | inactive | inactive | inactive | inactive | inactive | inactive | – | – | – | –
4 | Nc1ccc(N)cc1 | – | – | 8.91 µM (active) | – | – | – | – | – | – | – | – | inactive | – | – | – | – | –
5 | CCN(CC)CCOC(=O)C(C)(c1ccccc1)c1ccccc1 | -27.7% | – | inactive | 5.01 µM (active) | 4.47 µM (active) | – | – | – | inactive | – | – | inactive | – | – | – | – | –
6 | OC(c1ccccc1)(c1ccccc1)C1CCNCC1 | – | – | inactive | – | inactive | inactive | inactive | inactive | inactive | inactive | inactive | inactive | inactive | 1.93% | 13.2% | – | –
7 | CN1C(=O)[C@@H](NC(=O)c2cc3ccccc3[nH]2)N=C(c2ccccc2)c2ccccc21 | – | – | – | 11.2 µM (active) | – | – | – | – | – | – | – | – | – | – | – | – | –
8 | c1ccc2nc(N3CCNCC3)ccc2c1 | 16.1% | 9.33% | inactive | inactive | inactive | inactive | inactive | inactive | inactive | inactive | inactive | inactive | inactive | – | – | – | –
9 | COCC(=O)N(c1c(C)cccc1C)C(C)C(=O)OC (stereo not drawn) | – | – | inactive | inactive | inactive | – | – | – | inactive | – | – | inactive | inactive | – | – | – | –
10 | CC(Cc1ccccc1)NCc1ccccc1Cl (stereo not drawn) | -0.799% | -0.104% | inactive | 11.2 µM (active) | – | – | – | – | inactive | – | inactive | inactive | – | – | – | – | –
11 | C[C@]12Cc3nonc3C[C@@H]1CC[C@@H]1[C@@H]2CC[C@@]2(C)[C@H]1CC[C@]2(C)O | – | -29.5% | inactive | – | inactive | inactive | inactive | inactive | inactive | inactive | inactive | inactive | – | – | – | – | –
12 | CN1C[C@@H](NS(=O)(=O)N(C)C)C[C@@H]2c3cccc4c3c(cn4C)C[C@H]21 | -15.7% | -6.34% | inactive | inactive | – | inactive | inactive | inactive | inactive | inactive | inactive | – | inactive | – | – | – | –
13 | O=C(NC(=O)c1c(F)cccc1F)Nc1cc(Cl)c(OC(F)(F)C(F)C(F)(F)F)cc1Cl (stereo not drawn) | – | – | – | – | – | 8.91 µM (active) | – | – | – | – | – | inactive | inactive | – | – | – | –
14 | N#Cc1nn(-c2c(Cl)cc(C(F)(F)F)cc2Cl)c(N)c1S(=O)C(F)(F)F (stereo not drawn) | – | – | 8.91 µM (active) | 3.55 µM (active) | 8.91 µM (active) | – | – | 12.6 µM (active) | 8.91 µM (active) | – | 6.31 µM (active) | – | 15.1 µM (active) | – | – | 5.01 µM (active) | 8.91 µM (active)
15 | OC(O)C(Cl)(Cl)Cl | 9.58% | 19.3% | inactive | – | inactive | inactive | inactive | inactive | inactive | inactive | – | inactive | inactive | – | – | – | –
16 | O=C(CCCN1CCC(n2c(=O)[nH]c3ccccc32)CC1)c1ccc(F)cc1 | – | – | 1 µM (active) | 0.158 µM (active) | 3.55 µM (active) | 2.24 µM (active) | 1.58 µM (active) | 3.16 µM (active) | – | – | 1 µM (active) | – | – | – | – | 3.16 µM (active) | 3.16 µM (active)
17 | CCC1(c2ccccc2)CCC(=O)NC1=O (stereo not drawn) | 14.1% | 13.3% | inactive | – | inactive | inactive | inactive | inactive | inactive | inactive | inactive | inactive | inactive | – | – | – | –
18 | CC(C)[N+](C)(CCC(C(N)=O)(c1ccccc1)c1ccccc1)C(C)C | – | – | inactive | – | inactive | inactive | inactive | inactive | inactive | inactive | inactive | inactive | inactive | -4.63% | 4.79% | – | –
19 | CNC(=O)Oc1cccc2ccccc12 | -7.78% | -8.17% | inactive | – | inactive | inactive | inactive | inactive | inactive | inactive | inactive | inactive | inactive | – | – | – | –
20 | COP(=O)(OC)OC=C(Cl)Cl | 5.3% | 13.3% | inactive | – | inactive | inactive | inactive | inactive | inactive | inactive | inactive | inactive | inactive | – | – | – | –
